These results are taken from PubChem BioAssay AID2732 (Emory University Molecular Libraries Screening Center, 2010).

Each structure is given as a SMILES string. “And” between values parts separate entries of the source, which are not always exact repeats. Equal entries are not always repeated. Among all 220,000 compounds or so, about 8,200 (3.7%) were called active. Many of the other results were omitted from the sample, so actives are more common in it than they were. A number with no mark means an inactive call.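 How the source made its calls: active means compounds that reduced the stress-induced luciferase reporter signal by more than about 70% of percent inhibition (limit read from the data); inactive means the rest.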

The test can be described thus: inhibitors of CHOP promoter induction, primary screen, cell-based, unfolded protein response, luciferase reporter (AID 2732).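 Further: 0% = tunicamycin plus vehicle and 100% = wells without tunicamycin.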 The note with it: CHO-K1 CHOP-promoter luciferase, tunicamycin-induced, 15-18 h; at 10 µM; stronger effect = higher value.
For the compound `Cc1ccc(-c2noc(CN3CCN(Cc4ccccc4)CC3)n2)cc1`, the inhibition was 38.4%.

Turning to `O=C(Nc1ccccc1N1CCCCC1)c1cccc(F)c1`, the inhibition was 76% (active).

Turning to `Cc1ccc(CNC(=O)CC2Sc3ccccc3NC2=O)cc1` (stereo unspecified), the inhibition is -5.1%.

For the compound `Cn1nccc1CNC(=O)c1ccnn1C`, the inhibition is -26%.

Consider `CC(C)C(c1nnnn1Cc1ccccc1)N1CCC(C(N)=O)CC1` (stereo unspecified), for which the inhibition is 76.1% (active).

As to `CSc1nc2ccc(S(=O)(=O)N3CCc4ccccc43)cc2s1`, the inhibition was 71% (active).

As for `CC(=O)NC(=S)Nc1ccc(NC(=S)NC(=O)c2ccc([N+](=O)[O-])cc2)cc1`, the inhibition was -4.53%.

For `COC(=O)c1cn(C(=O)c2ccc(Cl)cc2)c2ccccc12`, the inhibition is 9.55%.

On to `O=c1c(-c2ccc3c(c2)OCCO3)c(C(F)(F)F)oc2cc(O)cc(O)c12`, for which the inhibition was 13.2%.

Take `Cc1ccc(C(=O)C[n+]2cc(-c3ccccc3)n3c2CCCCC3)cc1`: the inhibition is -15.7% and 24.3%.

`COc1ccccc1-n1c(SCC(=O)O)nc2sc3c(c2c1=O)CCC3`: the inhibition was 8.81%.

As to `CC(C)(C)C(=O)Nc1c(Br)c(C2CC2)nn1-c1ccccc1`, the inhibition was 0.02%.

On to `Cc1nn2c(NCCN(C)C)c3c(nc2c1-c1ccccc1)CCC3`, for which the inhibition is -22%.

`Nc1ccc(C(=O)OCC(=O)NC2CCS(=O)(=O)C2)cc1[N+](=O)[O-]` (stereo unspecified): the inhibition was 3.77%.

For the compound `N#Cc1c(N)n(CCOC(=O)c2ccc(Cl)cc2)c2nc3ccccc3nc12`, the inhibition is -17.1%.

`Cc1ccc2[nH]c(=O)c(CC=C(Cl)Cl)c(C)c2c1`: the inhibition is 52.8%.

As for `CCNC(=O)CCc1nc(-c2ccc(C(C)(C)C)cc2)no1`, the inhibition was 91% (active).

Take `COC(=O)Cc1ccc(Oc2ncc(C(F)(F)F)cc2Cl)cc1`: the inhibition was 29.9%.

Regarding `O=C(/C=C/Nc1ccc(S(=O)(=O)Nc2cnc3ccccc3n2)cc1)c1cccnc1`, the inhibition was 12.4%.

Regarding `Cn1c(Cc2cccc3ccccc23)nnc1SCC(=O)N1CCN(c2cccc(Cl)c2)CC1`, the inhibition is 78.6% (active).

As to `COc1cc(N2C(=O)CC3(CCCC3)CC2=O)cc(OC)c1OC`, the inhibition is -7%.

Take `C/C(=N\OCC(=O)O)c1ccc(Cl)cc1`: the inhibition was -4.7%.

Consider `O=C(CSc1cccc2cccnc12)N/N=C/c1cccnc1`, for which the inhibition is 42.7%.

As to `COc1ccc(-c2csc(Nc3ccc(O)cc3)n2)cc1`, the inhibition was 18.9%.

Turning to `O=C(Nc1ccccc1C(F)(F)F)N1CCCC1c1cccnc1` (stereo unspecified), the inhibition is 4.33%.

For the compound `COc1ccc(-c2noc(-c3ccc(C)cc3)n2)cc1`, the inhibition is 20.8%.

Regarding `O=S(=O)(c1ccc(Br)cc1)c1nc(-c2ccccc2)oc1NCc1cccnc1`, the inhibition is 72.4% (active).

`CCn1c(=O)c2cc(C(=O)Nc3cccc(C(C)=O)c3)sc2c2ccccc21`: the inhibition is -10.2%.

In the case of `O=C(c1ccc(Cl)c([N+](=O)[O-])c1)N1CCN(c2ccccc2)CC1`, the inhibition is -20.4%.

As for `O=C(COc1ccc(Cl)cc1)N1CCN(c2cccc(C(F)(F)F)c2)CC1`, the inhibition is 86.3% (active).

With `CC(C)OP(=O)(OC(C)C)C(Nc1ccccc1)c1cccc([N+](=O)[O-])c1` (stereo unspecified), the inhibition was -8.06%.

In the case of `COc1cc(/C=N\Nc2nc(-c3cccs3)c(NC(C)=O)s2)ccc1O`, the inhibition is -7.52%.

As for `Cc1[nH]n(-c2ccccc2)c(=O)c1/C=N/NC(=O)c1ccoc1C`, the inhibition is 51.5%.

Turning to `O=C(N/N=C/c1ccco1)c1csc2c1CCCC2`, the inhibition is -20.7%.

Consider `CCn1c(SCC(=O)N/N=C/c2ccncc2)nc2ccccc21`, for which the inhibition is 24.8%.

Regarding `COc1ccc(C(=O)c2oc3ccc(Br)cc3c2NC(C)=O)cc1`, the inhibition is 10%.

As to `CCOC(=O)c1[nH]cnc1C(=O)Nc1ccccc1C`, the inhibition is -6.79%.

In the case of `O=C(O)C(NS(=O)(=O)c1cccc2nsnc12)c1ccccc1` (stereo unspecified), the inhibition was 16%.

For the compound `Brc1ccc2ncnc(NCc3cccnc3)c2c1`, the inhibition was 50.9%.

For the compound `Clc1cccc(-c2nc(NCC3CCCO3)c3ccccc3n2)c1` (stereo unspecified), the inhibition was 14.2%.

With `Cc1cc(C)nc(SCc2cn3c(C)cc(C)nc3n2)n1`, the inhibition is 19.4%.

`CCOC(=O)c1cnc(-c2ccccc2)nc1Oc1ccc(C)cc1`: the inhibition is 16.8%.

Take `CCC(C)NC(=O)C1c2ccccc2Oc2ccccc21` (stereo unspecified): the inhibition is -5.78%.

Regarding `CCOC(=O)c1cc(NC(=O)c2ccc(Cl)cc2)c(=O)oc1-c1ccccc1`, the inhibition is 77.2% (active).

Regarding `Nc1ccc(Oc2ccc(Cl)cc2)cc1`, the inhibition is 33.6%.

For `O=C(CCN1C(=O)c2ccccc2C1=O)NCCCn1ccnc1`, the inhibition is -1.9%.

Take `CC1(C)COC(c2cccn2Cc2ccccc2Cl)=N1`: the inhibition is 71.8% (active).

As for `Cc1ccc(-n2ncc3c(=O)n(-c4ccc(C)c(C)c4)c(-c4ccco4)nc32)cc1`, the inhibition is 37.9%.

For the compound `COc1ccc(NC(=O)Nc2ccc3nsnc3c2)cc1`, the inhibition is 4.53%.

Take `O=C(O)C#Cc1cccc2ccccc12`: the inhibition is -1.61%.

As for `Cc1ccc(-c2nnn(CC(=O)N(Cc3ccco3)C(C(=O)NC(C)(C)C)c3ccncc3)n2)o1` (stereo unspecified), the inhibition is 6.52%.

In the case of `O=C(/C=C/Sc1ncn[nH]1)c1ccc(Cl)cc1`, the inhibition was 105% (active).

For the compound `Cc1[nH]n(-c2ccc(Cl)cc2)c(=O)c1/C=N/n1c(C)nc2ccccc2c1=O`, the inhibition is 26.2%.

Take `CCC(C)(C)c1ccc(Oc2ccc(NC(=O)COC(=O)C3=COCCO3)cc2)cc1`: the inhibition was 80.4% (active).

Take `COC(=O)c1sc(C(F)(F)F)c(-c2ccccc2)c1S(=O)(=O)N(C)C`: the inhibition was 21.3%.

As to `Cc1ccc(NC(=O)C(C)c2cccc(C(=O)c3ccccc3)c2)cc1` (stereo unspecified), the inhibition was 19.2%.

Turning to `CCOC(=O)c1sc(C)c2c1NC(C)(c1cccc3ccccc13)NC2=O` (stereo unspecified), the inhibition is 74.8% (active).

As for `CC(C)(C)Oc1ncc(Br)c(OC(C)(C)C)n1`, the inhibition is 23.2%.

For `Cc1nc(C(=O)Nc2ccc(Cl)cc2)sc1C1(C)CC(c2ccccc2)=NO1` (stereo unspecified), the inhibition was 19.7%.

For the compound `S=c1[nH]nc(-c2ccncc2)n1/N=C/c1ccccc1Cl`, the inhibition is 9.19%.

Regarding `CCOC(=O)C1=C(CN2CCCCCC2)NC(=O)NC1c1cccc([N+](=O)[O-])c1` (stereo unspecified), the inhibition was -12.3%.

On to `Cc1csc(NC(=S)Nc2cccc(Cl)c2)n1`, for which the inhibition was -212%.

In the case of `O=C(CSc1nc(-c2ccco2)cc(C(F)(F)F)n1)NCc1cccs1`, the inhibition is 30.9%.

In the case of `COCCNC(=S)N1CCN(C)CC1`, the inhibition was -18.1%.

`CC(C)=C1SC(N2CCN(c3ccc(C)c(Cl)c3)CC2)=NC1=O`: the inhibition is 23.3%.

With `CCOC(=O)c1cn[nH]c1NC(=S)Nc1ccccc1`, the inhibition was -6.82%.

As a reminder, the inhibition is the relative decrease from the control value, in per cent.
